Screens from PubChem.
WT yeast gro inh: growth inhibition of WT yeast, mitochondrial fusion screen | AID 1362 | mitochondrial fusion phenotypic screen, WT strain | inhibition, % at 10 µM | 190,000 compounds, 2.1% hits; in the data active means inhibition above about 58%; tested in S. cerevisiae
Rtt109 Vps75: C. albicans Rtt109 histone acetyltransferase inhibition | purified Rtt109/Vps75, ThioGlo CoA-SH fluorescence, 4 h | AID 540336 | inhibition, % at 34.9 µM | 330,000 compounds, 0.16% hits | Q5AAJ8;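 active means inhibition of at least 50% in every replicate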
Target sequence (Q5AAJ8 whole entry, looked up): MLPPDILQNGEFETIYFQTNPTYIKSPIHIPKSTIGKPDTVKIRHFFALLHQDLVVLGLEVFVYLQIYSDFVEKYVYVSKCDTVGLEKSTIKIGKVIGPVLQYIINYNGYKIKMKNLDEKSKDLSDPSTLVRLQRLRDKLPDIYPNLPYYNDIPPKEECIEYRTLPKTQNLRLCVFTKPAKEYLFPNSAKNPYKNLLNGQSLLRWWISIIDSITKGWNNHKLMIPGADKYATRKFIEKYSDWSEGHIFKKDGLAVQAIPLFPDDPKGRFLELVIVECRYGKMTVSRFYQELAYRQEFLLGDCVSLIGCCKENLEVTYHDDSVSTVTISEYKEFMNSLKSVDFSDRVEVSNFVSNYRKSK
TPT1 inh: blocks Candida albicans tRNA 2'-phosphotransferase; recombinant caTPT1, FP RNA substrate dephosphorylation; inhibition, % at 5 µM; 300,000 compounds, 0.81% hits; AID 1962;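 active means inhibition above the mean of all tested compounds plus 3 SD, set per screening campaign, cut at about 24% in these data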
SKKanGAS inh: SKKanGAS growth inhibition | S. pyogenes SKKanGAS, kanamycin growth, BacTiter-Glo, 6 h | inhibition, % at 7.5 µM | 300,000 compounds, 1.3% hits;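 active means mean replicate score, as percent of positive control median, at least 50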;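 further: strain carries kanamycin resistance gene driven by streptokinase promoter and grows in 40 µg/ml kanamycin; loss of luminescence reflects streptokinase promoter inhibition or plain growth inhibition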
Platelet DG rel: platelet dense granule release activity; human platelet-rich plasma, SFLLRN dense granule ATP release, luminescence; inhibition, %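 (compounds screened at 7.5 µM in platelet-rich plasma)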; 300,000 compounds, 0.22% hits; AID 1663;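 active means mean replicate score, as percent of positive control, at or above 50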
PHOSPHO1 inh: PHOSPHO1 (human) inhibition | Q8TCT1 | recombinant PHOSPHO1, absorbance phosphatase assay | inhibition, % at 13.3 µM | 290,000 compounds, 1.1% hits | AID 1565; in the data active means inhibition above about 60%
caTPT1 confirm: TPT1 (C. albicans) inhibition, confirmation; shares compounds with TPT1 inh; recombinant caTPT1, fluorescence polarization, RNase T1 coupled; inhibition, % at 5 µM; 2,400 compounds, 74% hits; AID 2149;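 active means inhibition above the primary screen limit, the mean inhibition of all tested compounds plus 3 SD, cut at about 25% in these data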
RNase T1 inh: RNase T1 inhibition in TPT1 counter-screen | inhibition, % at 5 µM | 2,400 compounds, 83% hits | RNase T1 cleavage, fluorescence polarization, 1536-well | shares compounds with TPT1 inh;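 active means inhibition above the solvent-only control well mean plus 3 SD, limit set per screening run, cut at about 23% in these data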;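 further: inhibitors block cleavage so intact labeled substrate keeps polarization high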
A number is an active result; - = inactive; ? = inconclusive; . = no result given; + = active, no number. Most compounds without a hit are left out; they make up all but 3.9% or so of the library.

SMILES	WT yeast gro inh	Rtt109 Vps75	TPT1 inh	SKKanGAS inh	Platelet DG rel	PHOSPHO1 inh	caTPT1 confirm	RNase T1 inh
Cn1cc(/C=C2\SC(=S)N(NC(=O)c3ccccc3)C2=O)c2ccccc21	-	-	137.2	-	-	-	54.7	61.5
CCN1CCC2(CC1)C(C#N)=C(N)Oc1c2sc2nc(C)cc(C)c12	-	-	64	-	-	-	-	25
CSC1=NSC2=NC(=O)/C(=C/c3coc4ccc(O)cc4c3=O)C(=N)N12	-	-	70	.	-	-	116	113
COc1cc(N2CCCC2)c(OC)cc1/C=C(/C#N)c1cccc(F)c1	-	-	143	-	-	-	145	140
CCOc1ccc(OCCCC(=O)N2CCN(S(=O)(=O)c3ccccc3C#N)CC2)cc1	.	-	.	.	.	.	.	.
O=C(NN1C(=O)/C(=C/c2ccc(O)cc2)SC1=S)c1cccc(O)c1	.	-	71	-	-	-	67	72
N=C1/C(=C\c2coc3ccccc3c2=O)C(=O)N=C2SC=CN12	.	-	40	-	-	-	34	47
CCOC(=O)CN1C(=O)S/C(=C/c2ccc(N3CCCCC3)o2)C1=O	-	-	+	-	-	101.4	179.5	167.0
Cn1cc(/C=C/C(=O)c2ccccc2)c2ccccc21	.	-	34	-	-	-	38	45
CN(C)c1ccc(/C=C/C=C2/SC(=S)N(c3ccccc3)C2=O)cc1	-	-	104	-	-	-	71	81
Cc1ccnc(NC(c2cccnc2)c2ccc3cccnc3c2O)c1 (centres undefined)	-	-	-	?	-	-	.	.
CCOC(=O)c1c(Nc2ccc(Cl)cc2)sc(/C=C2\C=Nc3ccccc32)c1O	-	-	36	-	-	-	46	54
Cc1ccc(Nc2nc(Cl)c(C=O)s2)cc1Cl	-	-	-	-	-	-	.	.
COc1ccc(C(=O)/C=C2\NCCc3cc(OC)c(OC)cc32)cc1OC	.	-	53	-	-	.	-	25
Oc1ccc(C=NNc2nc3ccccc3s2)c(O)c1	.	-	.	.	.	.	.	.
O=c1[nH]c(=S)[nH]cc1Oc1ccccc1	.	-	.	.	.	.	.	.
COc1cc([N+](=O)[O-])cc(/C=N/NC(=O)c2cncc(Br)c2)c1O	.	-	42	94	-	-	43	59
O=C(NN1C(=O)/C(=C/c2ccc(O)cc2)SC1=S)c1ccccc1O	.	-	55	-	-	-	65	72
COc1cccc(C(=O)NC(=O)Nc2cc(C)on2)c1	-	-	27	-	-	-	-	-
CN1CCc2c(sc(NC(=O)Cc3ccccc3)c2C(N)=O)C1	.	-	-	-	-	-	.	.
CC1CCc2sc(C(=O)NNS(=O)(=O)c3ccc(F)c(F)c3F)cc2C1 (centres undefined)	.	-	-	-	-	.	.	.
CCN(C(=O)COC(=O)CCCc1c[nH]c2ccccc12)c1c(N)n(Cc2ccccc2)c(=O)[nH]c1=O	.	-	.	.	.	.	.	.
[N-]=[N+]=NC1CC(CO)OC1n1ccc(=O)[nH]c1=O (centres undefined)	.	-	-	-	-	-	.	.
O=C(Cn1cc(C(=O)COc2ccccc2)c2ccccc21)NCc1ccco1	-	-	34	-	-	-	26	38
Cc1ccc(NC(=O)CO/N=C/c2ccc(N(C)C)cc2)cc1	-	-	93	-	-	-	106	113
SMILES	WT yeast gro inh	Rtt109 Vps75	TPT1 inh	SKKanGAS inh	Platelet DG rel	PHOSPHO1 inh	caTPT1 confirm	RNase T1 inh
Cn1c(-c2c(N)n(-c3ccccc3)c3nc4ccccc4nc23)nc2ccccc21	59	-	40	-	-	-	43	52
O=C(COc1ccccc1)c1cn(CC(=O)N2CCOCC2)c2ccccc12	-	-	27	-	-	-	26	37
CCN1C(=O)c2cccc3c(NC(=O)c4ccc5c(c4)OCCO5)ccc1c23	-	-	47	-	-	-	65	72
O=C(Nc1nnc(SCCC2OCCO2)s1)C1CC(=O)N(c2ccccc2)C1 (centres undefined)	.	-	-	-	-	-	.	.
OC1CCCN(CC(O)COC(c2ccccc2)c2ccccc2)C1 (centres undefined)	.	-	29	-	-	-	-	-
CCOc1ccc(N=Nc2c(=O)[nH]n3c(=O)c4c([nH]c23)CCCC4)cc1	-	-	-	-	-	-	.	.
